Common to all, as to experiment: NCI-60 one-dose screen, 48 h (100 = growth as untreated, 0 = no growth, -100 = all killed)
What all share (conditions): 10 µM

Experiment [1] has as its system MDA-MB-231 breast.
Experiment [2] deals with PC-3 prostate.
Experiment [3] deals with LOX IMVI melanoma.
For experiment [4], the system named is MOLT-4 leukemia.
The subject of experiment [5] is SR leukemia.
The subject of experiment [6] is IGROV1 ovarian.
For experiment [7], the system named is T-47D breast.
Experiment [8] concerns MDA-MB-435 melanoma.
Experiment [9] concerns SW-620 colon.
Experiment [10] relates to KM12 colon.
Experiment [11] deals with NCI-H322M lung.
Experiment [12] concerns A498 renal.
The test system of experiment [13] is RPMI-8226 leukemia.
For experiment [14], the system named is NCI-H522 lung.
Experiment [15] deals with COLO 205 colon.
Experiment [16] concerns HCT-116 colon.
For experiment [17], the system named is HCC-2998 colon.
The subject of experiment [18] is HS 578T breast.

This is part of a sample that, as a whole, favours compounds with a hit. Of some 83,000 tested, about 20% had one in any assay.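 The endpoint reported here, percent growth, reads 100 for growth as untreated, 0 for no net growth and -100 for all cells dead.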 Unmarked numbers belong to inactive results. Calls of active or inactive are those of the source. How the source made its calls: active means growth percent below 10; inactive means the rest.

In the case of `COC(=O)C[C@](O)(CCC(C)C)C(=O)O[C@H]1C(OC)=C[C@@]23CCCN2CCc2cc4c(cc2[C@@H]13)OCO4`, the growth is -30.3% (active) in experiment [1]; -23.5% (active) in experiment [2]; -82.4% (active) in experiment [3]; -5.07% (active) in [4]; -26.7% (active) in [5]; -19.3% (active) in experiment [6]. Also, the growth in experiment [7] was -7.42% (active); in experiment [8], -32.6% (active); in experiment [9], -27.9% (active); in experiment [10], -22.3% (active).
`CC1=C(C=O)C2=C(C)C3(CC3)[C@@](C)(O)C(=O)C2=C1`: the growth was 67.2% in [11]; -43.4% (active) in experiment [1]; -76.1% (active) in [3]; -30.3% (active) in experiment [12]; 17.1% in [13]; 53.6% in [6]. Moreover, in [9], the growth was -15.8% (active).
Regarding `O=C(/C=C/c1cccc(Br)c1)c1nc2ccccc2n1Cc1ccc(Br)cc1`, the growth in experiment [14] is -53.4% (active); in experiment [15], -34.1% (active); in [4] it was -6.66% (active); in [5], -12.4% (active); in experiment [7], -0.946% (active); in [16] it was -96% (active). Further, the growth in experiment [17] was -94.7% (active).
For the compound `C[C@H]1[C@H](OC(=O)CCC(=O)N(CCCc2cn(-c3ccc([N+](=O)[O-])cc3)nn2)CCNc2ccnc3cc(Cl)ccc23)O[C@@H]2OC3(C)CC[C@H]4[C@H](C)CC[C@@H]1[C@@]24OO3`, the growth in experiment [1] was 50.2%; in experiment [2], 41.2%; in experiment [3] it was 21.7%; in [12], 116%; in experiment [4], 2.71% (active); in experiment [5] it was -15.2% (active). Besides, the growth in experiment [6] was 44.9%; in experiment [7], 37.1%; in [9] it was 38%; in experiment [16] it was 31.1%.
Turning to `CN(C)CCc1cn(C2CCC2)c2cccc(O)c12`, the growth was 76% in [1]; 59.9% in [2]; 50.4% in experiment [3]; 57.2% in experiment [4]; 52.8% in experiment [5]; 24.4% in [13]. Also, the growth was 84.2% in experiment [6], 23% in experiment [9] and 76.1% in experiment [10].
Take `CC12OOC(C)(OO1)C2CCC(=O)NCCNc1ccnc2cc(Cl)ccc12` (stereo not given): the growth is 97.4% in experiment [11]; -61.6% (active) in [14]; 96.6% in experiment [1]; 98% in [2]; 3.57% (active) in experiment [3]; 106% in experiment [12]. In addition, the growth in [4] was 98.6%; in experiment [5] it was 21.4%; in [13], 78.8%; in experiment [7] it was 80.8%; in experiment [9], 80.6%.
Turning to `Cc1ccc2[nH]c(=S)n(-c3ccc(F)cc3)c(=O)c2c1`, the growth in [14] was 97.9%; in experiment [15], 134%; in experiment [1] it was 93.1%; in experiment [3] it was 92.7%; in experiment [4], 106%; in [5] it was 103%. The growth is 91.5% in experiment [13]; 104% in experiment [18]; 104% in experiment [8]; 102% in experiment [9]; 103% in experiment [10].
Turning to `CCOP(=O)(CC(F)(F)C(F)(F)F)OCC`, the growth in [11] was 100%; in experiment [15], -68% (active); in experiment [1] it was 51.1%; in [3], -64% (active); in [4], 4% (active); in experiment [5], 4.39% (active). Further, the growth in [13] was 7.92% (active); in [7] it was 17.3%; in experiment [9], -8.33% (active); in [17] it was 86.3%; in experiment [10], 89.3%.
As to `O=C(/C=C/c1cccc(Br)c1)c1nc2ccccc2n1Cc1ccc(F)cc1`, the growth in experiment [11] is 75.8%; in experiment [14], 59.4%; in experiment [2], 23.8%; in experiment [4] it was 3.41% (active); in experiment [5] it was -7.31% (active); in experiment [13], -24.7% (active). For the same compound, the growth in [6] was 40.4%; in [7], 17.9%; in experiment [8], 11.6%; in [16], -41.1% (active).
In the case of `CC1=C(CCC=O)C2=C(C)C3(CC3)[C@@](C)(O)C(=O)C2=C1`, the growth in [15] is -71.4% (active); in experiment [1], -99.2% (active); in [3], -94.8% (active); in [12], -56.8% (active); in experiment [13], 1.91% (active); in experiment [9] it was -74.9% (active). For the same compound, the growth in [17] is -91.6% (active).
With `COC(=O)CCn1c(-c2ccc(-n3cc(-c4ccc(O[C@H]5O[C@@H]6OC7(C)CC[C@H]8[C@H](C)CC[C@@H]([C@H]5C)[C@@]68OO7)cc4)nn3)cc2)nc2ccccc21`, the growth is 46.7% in [11]; 35% in experiment [1]; 25.7% in [2]; -54.5% (active) in experiment [3]; 11% in experiment [4]; -11.8% (active) in [5]. Further, the growth in experiment [9] is 23.9%; in experiment [16], 11.6%; in experiment [17] it was 38.5%; in experiment [10] it was 18%.
As for `COc1cc(OC)c(/C=C/C(=O)c2nc3ccccc3n2Cc2ccc(F)cc2)c(OC)c1`, the growth in experiment [14] was 79.6%; in experiment [2], 71%; in [12], 130%; in [4] it was 44.7%; in experiment [5], 74.3%; in experiment [6], 101%. Also, the growth in experiment [10] is 91.4%.
In the case of `C#CC[Se]C(=O)c1ccc(C(=O)[Se]CC#C)s1`, the growth was 99.8% in experiment [14]; 95% in experiment [1]; 93.1% in experiment [3]; 101% in [12]; 101% in experiment [4]; 26.8% in experiment [5]. The growth is 85.5% in experiment [6] and 98.2% in [9].
As for `COc1cc2cc(C(=O)N3C[C@@H](CCl)c4c3cc(OC(=O)N3CCN(C)[C@@H]5CSSC[C@H]53)c3ccccc43)[nH]c2c(OC)c1OC`, the growth in experiment [11] was -12.4% (active); in [1], -51.3% (active); in [2] it was -24.8% (active); in experiment [3], -90.2% (active); in experiment [12] it was -37% (active); in experiment [4] it was -27.3% (active). The growth in experiment [5] was -13.9% (active); in experiment [6] it was -61% (active); in [7] it was -11.8% (active); in experiment [9] it was -9.04% (active); in experiment [16], -23.6% (active); in experiment [10], -9.39% (active).

The record behind these values is PubChem BioAssay (NCI).
